Measured potencies and affinities stand elsewhere.
experiment: HIV-1 Env-mediated cell fusion inhibitors, dose response, CCR5-tropic Env (AID 2279); details: CCR5-tropic HIV-1 Env, reporter read-out; series mostly up to 50 µM; inhibition: at the top concentration; call rule not given here

inhibition, inactive:
O=C(O)c1[nH]c2ccccc2c1C(c1cccc(O)c1)c1c(C(=O)O)[nH]c2ccccc12 -15.4%
CC(C)CS(=O)(=O)C1=NSC2=NC(=O)/C(=C\c3ccc(OC(=O)c4ccco4)cc3)C(=N)N21 -4.18%
COc1cc(/C=C2\S/C(=N/S(=O)(=O)c3ccc(C)cc3)NC2=O)c([N+](=O)[O-])cc1OC -8.6%
O=C(O)CN1C(=O)/C(=C\c2cc(Br)ccc2OCc2ccc([N+](=O)[O-])cc2)SC1=S -5.78%
COc1cc(/C=C2\C(=N)N3N=C(S(C)(=O)=O)SC3=NC2=O)cc(OC)c1OCCOc1ccccc1C 6.64%
O=c1/c(=C\c2cc([N+](=O)[O-])cc([N+](=O)[O-])c2O)sc2nc3ccccc3n12 -6.52%
O=C(O)c1cc(-c2ccc(/C=C3\NC(=O)N(c4ccc(Cl)cc4)C3=O)o2)ccc1Cl -0.12%
CC(C)COc1ccc(-c2nn(-c3ccccc3)cc2/C=C2/SC(=S)N(CC(=O)O)C2=O)cc1 -10.6% [at 25 µM]
CCCCCc1c2c(cc(O)c1C(=O)O)OC(=O)c1c(cc(OC)cc1C(=O)CCCC)O2 12.6%
CC(C)S(=O)(=O)C1=NSC2=NC(=O)/C(=C\c3ccc(-c4cccc(C(=O)O)c4)o3)C(=N)N21 1.16%
O=C(O)C(c1ccccc1)N1C(=O)/C(=C\c2ccc(O)c(O)c2)SC1=S (centres undefined) -7.75%
CC(C)(C)OC(=O)N1CCC(c2cc(=O)n3[nH]cc(C(=O)Nc4ccc(F)c(Cl)c4)c3n2)CC1 5.55%
O=C1NC(=O)/C(=C/c2ccc(-c3cc(C(=O)O)ccc3Cl)o2)S1 4.39%
O=C(CN1C(=O)/C(=C2\SC(=S)N(CCS(=O)(=O)O)C2=O)c2ccccc21)Nc1cccc(Br)c1 0.67%

— PubChem BioAssay AID2279 (Southern Research Specialized Biocontainment Screening …, 2010)
